Here are results for 54 molecules from ChEMBL document CHEMBL4513216, “Probing the Open Global Health Chemical Diversity Library for Multistage-Active Starting Points for Next-Generation Antimalarials” (ACS Infect Dis, 2020).

Out of some 69,000 compounds screened, about 8,600 (12%) showed an effect of 50% or more. For the sample, strong results were picked, then their nearest neighbours and some compounds at random.

The test system of the experiment is Plasmodium berghei. Briefly: Screen against P. berghei liver stage (PbLuc), transformed with Luciferase, at 10uM. Type of experiment: functional, HepG2. The conditions noted are these: tested at 10 uM.
Regarding `COc1c(C2CCCN2CC(=O)Nc2ccncc2)c(C)nn1C` (centres undefined), the INHIBITION turned out to be 21.6%.

Turning to `CC(C)OCCCNC(=O)CN1C=Nc2ccccc2S1(=O)=O`, the INHIBITION is 12.7%. Take `CCCc1nc(CN2CCCN(Cc3nccn3C)CC2)no1`: the INHIBITION is 25.6%. In the case of `CCN(Cc1ccco1)C(=O)NCC(C)N1CCc2sccc2C1` (centres undefined) it was -3.72%; in that of `Cn1ccnc1CN1CCN(Cc2noc(-c3ccccc3)n2)CC1`, 24.4%; in that of `Cc1noc(C)c1C(=O)N1CCCC(c2c(C)c(=O)nc3n2CCC3)C1` (centres undefined), 55.6%.

As for `COc1ccccc1CNC(=O)CNCCn1cc(C)cn1`, the INHIBITION is 7.27%.

As to `CCS(=O)(=O)N(C)C1CCN(C(=O)c2ccc(C)c(C)c2)CC1`, the INHIBITION is recorded as 27.7%. Consider `CN(Cc1ccc(C(=O)Nc2sccc2C#N)cc1)Cc1ccno1`, for which the INHIBITION stood at 15.9%. Take `CCc1nnc2n1CCN(C(=O)c1cnc(-c3cccs3)s1)C2`: the INHIBITION is listed as 19.3%.

In the case of `O=C1CN(C(=O)c2cc3c(F)cc(Br)cc3[nH]2)CCN1`, the INHIBITION was -44.2%. Consider `Cc1cccc(CN2CC3(CCN(C(=O)N(C)C)CC3)OCC2=O)n1`, for which the INHIBITION is on record as 30.3%. For the molecule `CN(C)C(=O)N1C[C@H]2CC[C@@H](C1)N(C(=O)c1cccc(N(C)C)c1)C2`, the INHIBITION is listed as 26.7%. As for `CNC(=O)CCNC(=O)CCc1c(C)nc2cc(O)nn2c1C`, the figure is 29.2%; as for `CN(C)CC1CSCCCN1C(=O)c1ccc(-n2cccc2)cc1` (centres undefined), 35.8%; as for `COC(=O)c1ccccc1NC(=O)c1c(C)cn(C)c1CC(=O)O`, 19.2%. With `c1ccc(OCc2n[nH]c3c2CN(CC2CC2)C3)nc1`, the INHIBITION was -23.3%. `Cc1cc(C)nc(C2CCN(C(=O)CCn3nnc4ccccc43)C2)n1` (centres undefined): the INHIBITION amounted to 22%. For the molecule `O=C(Nc1ccc2c(ccn2CCN2CCOCC2)c1)c1ccncc1`, the INHIBITION was -35.8%. Regarding `N#Cc1ccccc1OCCN1CCC(N2CCNC2=O)CC1`, the INHIBITION came out at 24%. Regarding `COCCO[C@H]1CCN(c2ccc(C)nn2)[C@H]1Cc1cccnc1`, the INHIBITION is 5.68%. For `Cc1cc(C(=O)N(C)C)nc(C2(C)CCCN2c2ccccc2)n1` (centres undefined), the INHIBITION is on record as 23.9035%. In the case of `CN1CCCC1CNC(=O)CCCOc1cccc(Br)c1` (centres undefined) it was 9.383%. As for `O=C(CCc1nc(-c2cccnc2)no1)NCC1CCN(C2CC2)C1` (centres undefined), the INHIBITION is 11%. As to `CN1CCN(Cc2cn3c(n2)CN(C2CCOCC2)CC3)CC1`, the INHIBITION came to 11.6%.

Consider `Cc1cnc(CN2CCN(c3nc(C)cs3)C(C)C2)cn1` (centres undefined), for which the INHIBITION is on record as 78.8%. As for `c1coc(COCc2ncn3c2CN(Cc2cccs2)CCC3)c1`, the figure is 56.7%; as for `Cc1ncc(CN2CCOC(c3ccc(-c4cc[nH]n4)cn3)C2)s1` (centres undefined), 19.6%; as for `CCN(CC)S(=O)(=O)c1ccc2c(c1)N(Cc1cccnc1)C(=O)CS2`, -3.5%. As for `CCn1c(=O)n(CC)c2cc(S(N)(=O)=O)ccc21`, the figure is 29.1%; as for `CO[C@@H]1CC[C@@H](NC(=O)CCc2ccc(Cl)cc2)[C@H]1O`, 5.35%. For the molecule `CC(CN1CCCC1=O)NC(=O)c1ccc(-c2ccco2)[nH]c1=O` (centres undefined), the INHIBITION was 16.6%. In the case of `CN1C(=O)CC(c2ccccc2)C12CCN(CC1CC1)CC2` (centres undefined), the INHIBITION is given as -40.5%. Turning to `CC(O)CNc1nc(-c2cccnc2)nc2c1CCC2` (centres undefined), the INHIBITION is on record as -43%. In the case of `CCN1CC(CN(C)c2cc(C)nc(N)n2)Oc2ccccc21` (centres undefined) it was 82.4%; in that of `COc1ccccc1C1SCC(=O)Nc2c1c(=O)[nH]n2C1CCCCC1` (centres undefined), -2.39%. As for `COCCCN1CCN(C(=O)C(c2cccc(F)c2)N(C)C)CC1` (centres undefined), the INHIBITION worked out at 50.1%. As for `O=C(NCCc1ccn(-c2ccccc2)n1)N1CCCC(O)C1` (centres undefined), the figure is -16%; as for `COCCNC(=O)c1cc(-c2cc[nH]n2)n2ccccc12`, -22.5%; as for `O=c1c2sccc2nc2n1CCN(Cc1cccs1)CC2`, -3.41%. On to `NC(=O)c1ccc(NC2CCOC3(CCCC3)C2)nn1` (centres undefined), for which the INHIBITION came to 7.18%.

For the molecule `COc1ccc(CNCc2nnc3n2CC(C(F)(F)F)CC3)cc1` (centres undefined), the INHIBITION was 27.5%. With `CN(CCCc1nccn1C)c1nccc(-c2cc(C(=O)O)ccn2)n1`, the INHIBITION is on record as 14%.

For the molecule `OCCn1cc(CN2CCN(CCOc3ccc(F)cc3)CC2)cn1`, the INHIBITION is given as 39.5%. Regarding `Cc1nc(N)c2ccc(C3CCCN3)nc2n1` (centres undefined), the INHIBITION amounted to 26.55%. On to `Cc1cc(C)n(CC2CCCN2C(=O)c2cnccn2)n1` (centres undefined), for which the INHIBITION is given as -3.7%. For the molecule `CN(C)c1ncc2c(O)nc(C3CCCNC3)cc2n1` (centres undefined), the INHIBITION is on record as 24.8%. `Cn1nc(COc2cccnc2)c2c1CCN(c1cnccn1)C2`: the INHIBITION is 53.5%. As for `N#CC1(C(=O)N2CCOC(c3ccc(F)cc3)C2)CCCC1` (centres undefined), the INHIBITION was 54.2%.

With `CCCc1nnc(N2CCN(c3ccccc3Cl)CC2)o1`, the INHIBITION is -15.3%. Turning to `Clc1ccc2cccnc2c1CN1CCCC(Cn2cncn2)C1` (centres undefined), the INHIBITION is reported as 22.9%.

As for `CN(C)c1ccc(C(=O)N2CCCC2c2cnn(C)c2)cn1` (centres undefined), the INHIBITION is on record as -13.3%. As for `COc1ccc(C2CCCN2S(=O)(=O)c2cc(F)ccc2F)cc1` (centres undefined), the INHIBITION came out at 62.6%.

As to `CC(C)(C)c1cc(C(=O)N2CCC(c3cnccn3)CC2)[nH]n1`, the INHIBITION is given as 29.9%.
